# In PubChem BioAssay (NCI):
# The panel holds about 83,000 compounds, 20% with a hit somewhere; the sample as a whole holds those more often.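 Single-dose data. Exposure time 48 hours. Values below 10 considered active.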 A number with no mark means an inactive call. The source made the active and inactive calls.
# How the values were obtained:
# Experiment in all cases: NCI-60 one-dose screen, 48 h (100 = growth as untreated, 0 = no growth, -100 = all killed)
# Conditions in all cases: 10 µM unless noted
# MDA-MB-435 melanoma = test system: MDA-MB-435 melanoma
# SW-620 colon = test system: SW-620 colon
# MCF7 breast = test system: MCF7 breast
# HCT-116 colon = test system: HCT-116 colon
# HCC-2998 colon = test system: HCC-2998 colon
# KM12 colon = test system: KM12 colon
# BT-549 breast = test system: BT-549 breast
SMILES,growth (MDA-MB-435 melanoma),growth (SW-620 colon),growth (MCF7 breast),growth (HCT-116 colon),growth (HCC-2998 colon),growth (KM12 colon),growth (BT-549 breast)
CCOC(=O)c1nnn(Cc2cc(=O)oc3ccc(O)cc23)c1C,104%,98.2%,92.4%,96%,97.3%,102%,–
N#Cc1c(-c2cccc(Cl)c2)cc(-c2cccnc2)[nH]c1=O,2.97% (active),71.1%,48.2%,72.4%,98.6%,65.6%,72.5%
Nc1cc(Br)cc2c1[nH]c(=O)c1ccccc12,113%,94.7%,53.2%,96.8%,104%,104%,86.9%
CC(C)Cc1nc(Nc2ccccc2)[nH]c(=O)c1C#N,70.6%,70.3%,53.4%,54.7%,38.1%,50.6%,39%
COc1ccc(N=C2NN=C(c3c[nH]c4ccccc34)CS2)cc1OC,-8.16% (active),50.4%,42.1%,39.1%,71.7%,23.7%,-0.386% (active)
O=CN1N=C(c2cccc(Nc3ccnc4cc(Cl)ccc34)c2)CC1c1ccc(Cl)cc1 (stereo not given),-38.3% (active),23.4%,14.6%,1% (active),44.3%,28.1%,8.58% (active)
COc1cc(-c2cc(-c3ccc(Nc4nc(Nc5ccc(Cl)cc5)nc(Nc5ccc(Cl)cc5)n4)cc3)no2)cc(OC)c1OC,71.5%,89.1%,49.4%,66.2%,61.3%,83.8%,88.6%
COc1ccc2c(c1)CC[C@@H]1[C@@H]2CC[C@]2(C)C3C(=CC(COC(C)=O)C4C(=O)N(c5ccc(Cl)cc5)C(=O)C43)C[C@@H]12 (stereo not given in full),111%,104%,108%,85.2%,92.9%,102%,116%
CC12OC(CC(O)C1O)n1c3ccccc3c3c4c(c5c6ccccc6n2c5c31)C(=O)N(CCN1CCCC1)C4=O (stereo not given),30.4%,13.9%,2.15% (active),13.4%,13.3%,27.9%,52.9%
N#Cc1c(-c2ccccc2)cc(-c2ccccc2)n(CCCCC(=O)NO)c1=O,-13.7% (active),11.5%,20.5%,5.09% (active),29.3%,22.9%,52.8%
Cn1c(C#N)ccc1-c1ccc(F)c(NC(=O)c2ccc(F)cc2)c1,-11.2% (active),44.9%,49.4%,77.4%,90.5%,60.9%,80%
COC(=O)c1c2c(c[n+]([O-])c1C)C(=O)C=C(NCc1ccccc1)C2=O,-86.5% (active),-78.9% (active),-57.3% (active),-79.5% (active),-89.5% (active),-83.2% (active),-87.3% (active)
O=C(Nc1cc(Cl)cc(Cl)c1)Oc1c(Cl)c(Cl)c(Cl)c(Cl)c1Cl,75.9%,88.3%,83%,62.1%,93.4%,83.3%,74.9%
COC(=O)/C=C1/SC(=NCc2ccccc2)N(CCc2c[nH]c3ccccc23)C1=O,72.3%,72%,48.4%,53.6%,99.8%,70.4%,66.9%
O=S(=O)(N=C1C(Cl)=C(Cl)C(=NS(=O)(=O)c2ccccc2)C(Cl)=C1Cl)c1ccccc1,–,39.7%,53.8%,25.4%,122%,96.2%,86.6%
C=C1CC[C@@H]2C(C)(C)[C@H](O)CC[C@@]2(C)[C@@H]1COc1ccc2ccc(=O)oc2c1,64.4%,89.5%,53.9%,64.1%,95.4%,28.2%,5.68% (active)

SMILES,growth (MDA-MB-435 melanoma),growth (SW-620 colon),growth (MCF7 breast),growth (HCT-116 colon),growth (HCC-2998 colon),growth (KM12 colon),growth (BT-549 breast)
C/C(Cc1ccc(Cl)cc1)=C(\c1ccc(OCCN2CCCCCC2)cc1)c1ccc(OC(=O)c2ccccc2)cc1,–,37.3%,9.46% (active),-64.8% (active),23.8%,32%,56.2%
Fc1cccc(CNc2c3ccccc3nc3ccccc23)c1,48.9%,22%,7.9% (active),13.4%,29.9%,48.6%,77.1%
COCCOC(C)C(/C=N/NC(N)=S)=N/NC(N)=S (stereo not given),87.4%,61.7%,19.2%,6.21% (active),94.2%,92.2%,90.1%
COc1ccc(C2[C@@H](c3ccccc3)C(=O)N2c2cc(OC)c(OC)c(OC)c2)cc1F (stereo not given in full),-23% (active),24.2%,12.5%,3.36% (active),15.1%,13.2%,-2.79% (active)
Cc1cccc(N2C(=O)/C(=C/C(Cl)=C/c3ccc([N+](=O)[O-])cc3)SC2=S)c1C,10.4%,0.401% (active),15.2%,-38.8% (active),42%,19.3%,3.15% (active)
COc1ccc(C(=O)/C=C/c2ccccc2)cc1S(N)(=O)=O,96.5%,25.8%,25%,13.4%,95.2%,38%,75.2%
c1ccc(-c2c(-c3ccccc3)[n+](Cc3ccc4ccccc4c3)cn2Cc2ccc3ccccc3c2)cc1,-91.3% (active),-79.8% (active),-83.8% (active),-87.5% (active),-93.3% (active),-80.2% (active),-82% (active)
CCN(CC)CCCC(Cc1ccccc1)Nc1c2ccc(Cl)cc2nc2ccc(OC)cc12 (stereo not given),-66.5% (active),13.2%,-9.45% (active),14.6%,-72.1% (active),45.3%,53.3%
O=c1cc(CNc2cc(F)cc(F)c2)c2ccc(I)cc2[nH]1,-28.1% (active),19.1%,21.9%,26.4%,64.6%,24.1%,54.8%
CNC(=O)c1cc(Oc2ccc3c(c2)sc2nc(-c4ccc(NC(=O)[C@@H](NC(=O)OC)C(C)C)cc4)cn23)ccn1,38.5%,84.3%,51.6%,55%,93.4%,32.8%,14.2%
Oc1c(I)cc(I)cc1CN(Cc1ccccn1)Cc1ccccn1,35.6%,22.2%,13.4%,18.1%,35.1%,26.8%,30.7%
COC(=O)c1ccc2c(c1)c1c(C)c3cnccc3c(C)c1n2C,6.89% (active),-6.12% (active),-37.1% (active),-59.8% (active),1.42% (active),1.9% (active),-4.33% (active)
Cc1nn(C)c2ncnc(N/N=C/c3cccc(O)c3O)c12,24.4%,26.7%,15%,18%,38.2%,21.5%,30.8%
N#Cc1ccc(/C=C/c2cn(-c3ccccc3)nc2-c2cccc([N+](=O)[O-])c2)cc1,61.2%,57.1%,58.7%,30.1%,82%,65.7%,40.5%
COc1ccc2c(O)c(/C=C3\N=Nc4ncccc43)oc2c1C[C@@H]1CCNC[C@H]1F,-9.87% (active),-6.3% (active),-14.5% (active),-59.6% (active),-21.5% (active),-48.7% (active),-43.2% (active)
C=C1C(=O)O[C@@H]2C3C(=C(C)CC[C@@H]12)CC1O[C@]13C (stereo not given in full),–,71.8% [6.75 µM],44.2% [6.75 µM],46.1% [6.75 µM],108% [6.75 µM],102% [6.75 µM],76.3% [6.75 µM]
